Among the data in ChEMBL document CHEMBL4513216, “Probing the Open Global Health Chemical Diversity Library for Multistage-Active Starting Points for Next-Generation Antimalarials” (ACS Infect Dis, 2020) are INHIBITION values, retold here.

About 2,100 (3.2%) of roughly 65,000 compounds showed an effect of 50% or more. The median lay at about -52%. The sample holds strong results, similar compounds and a random draw of the others, so the mix is not that of the screen.

For this assay, the system named is Plasmodium falciparum. Kind of assay: Screen against P. falciparum Asexual Blood Stage (ABS), at 5uM. Particulars: tested at 5 uM. The class given is functional, Dd2.
Consider `CC(C)CC(=O)NCC1CCC(C(c2ccccn2)N(C)C)CC1` (stereo unspecified), for which the INHIBITION was -110%.

As to `COc1cc(CNC(C)c2ccc(F)c(F)c2)cc2c1OCCO2` (stereo unspecified), the INHIBITION is -7.66%.

For the compound `Cn1cc([C@@H]2CN(S(=O)(=O)c3ccccc3F)C[C@H]2N)c2ccncc21`, the INHIBITION amounted to 63.4%. In the case of `c1ccc(OCCNCc2cccs2)nc1`, the INHIBITION was -79.1%. Consider `Cc1cccc(CN2C[C@@H](CN3CCCN(C)CC3)[C@@H](CO)C2)n1`, for which the INHIBITION is -29.5%. The value for `COc1ccc(CNCCn2c(C)nc3ccccc32)cc1O` was -82.4%; that for `CC(Cn1cccn1)NCc1nc(-c2cccnc2)no1` (stereo unspecified) was -56%; that for `COc1ccc(S(=O)(=O)N2Cc3c(CN(C)C)nn(C)c3C2)cc1` was 40.7%.

For the compound `CC(=O)NCC(=O)Nc1cc(C)n(-c2ccc(Cl)cc2Cl)n1`, the INHIBITION is recorded as -97%. Turning to `CCn1nnc2c1C(COCCN(C)C)CN(Cc1ccc(C)s1)C2` (stereo unspecified), the INHIBITION worked out at 60.1%. Regarding `O=C(CCc1ccccc1F)NS(=O)(=O)c1ccc2c(c1)OCCO2`, the INHIBITION is reported as -17.8%. In the case of `O=S(=O)(NCCCn1cncn1)c1ccc2c(c1)CCCC2`, the INHIBITION amounted to -159%. Turning to `O=S(=O)(Cc1cccc(Cl)c1)CC(O)Cn1cccn1` (stereo unspecified), the INHIBITION is given as -0.894%.

In the case of `NC(=O)Cn1cc(NC(=O)N2CCN(c3ccccc3)CC2)cn1`, the INHIBITION came out at 63.7%. Take `Cc1cccc(-c2noc(CN3CCOC(Cn4cccn4)C3)n2)c1` (stereo unspecified): the INHIBITION is on record as 51.2%.

On to `Cc1cc(C2CCCN(C(=O)COc3cccc(F)c3)C2)n[nH]1` (stereo unspecified), for which the INHIBITION is -49.4%. The value for `CN(C)C1(CNC(=O)CC=Cc2ccc(F)cc2)CCOCC1` was 57.5%; that for `O=C1N(Cc2ccc(F)cc2)CCCC12CCN(C1CCSCC1)C2` (stereo unspecified) was 9.56%; that for `COc1ccc2[nH]cc(CCNC(=O)C3CCCN(C(C)=O)C3)c2c1` (stereo unspecified) was -30%. On to `CCc1ccc(CN2CCC(CNS(=O)(=O)C3CC3)C2)nc1` (stereo unspecified), for which the INHIBITION is recorded as 19.1%.

On to `O=C(OCC1CCN(c2ccccc2)C1)c1cscn1` (stereo unspecified), for which the INHIBITION is given as 0.13%. With `c1ncn(CC2CCCN(Cc3nnc(C4CC4)o3)C2)n1` (stereo unspecified) the figure was -49%; with `CN(Cc1cccc(OCCO)c1)Cc1cccc2ncccc12`, -10.8%. On to `CC(=O)c1c(C)nn(CC(=O)Nc2ccc(F)cc2)c1C`, for which the INHIBITION is listed as -44.1%.

Consider `Cc1noc(C)c1CN1CCC2(CC1)CN(c1ccccn1)CCO2`, for which the INHIBITION was 30%. The value for `O=S(=O)(NCc1ccccc1)N1CCCN(c2ccncc2)CC1` was -0.943%; that for `O=C(O)CN1CCC(F)(F)C2(CCN(c3ccccc3)C2)C1` (stereo unspecified) was 67.6%. With `O=C(c1cccnc1O)N1CCN(Cc2ccccc2F)CC1` the figure was -14.3%.

As for `CCc1ccc(CN(C)C(=O)C(c2ccccc2F)N(C)C)nc1` (stereo unspecified), the INHIBITION was -0.644%.

Take `CCn1cnnc1CNC(=O)NC(C)c1ccccn1` (stereo unspecified): the INHIBITION was -68.5%.

On to `CN(Cc1ccccc1)CC(O)Cn1cnc2ccsc2c1=O` (stereo unspecified), for which the INHIBITION was 19%. Take `Cc1cccc(-c2c[nH]c(C3CCCN3)n2)c1` (stereo unspecified): the INHIBITION is -5.91%.

On to `COc1cccc(CN2CC[C@H]3[C@@H](C2)[C@H](c2ccsc2)CN3C(C)=O)c1`, for which the INHIBITION is 54.8%. For `CN1CCC(N(CCc2ccccc2)C(=O)c2ccc(C#N)cc2)CC1`, the INHIBITION turned out to be 28.4%.

In the case of `Cc1cccc(-c2ccc(C(=O)N3CCSCC3)c(=O)[nH]2)c1`, the INHIBITION is reported as -14.2%. `CN1CCN(Cc2cccnc2)C2(CCN(c3ncccn3)C2)C1=O` (stereo unspecified): the INHIBITION is reported as -162%.

As to `CC(=O)Nc1ccc(OCc2noc(C(=O)N3CCCCCC3)n2)cc1`, the INHIBITION is -83.9%.

In the case of `Cn1ccc(C(=O)NCc2cccc(NC(=O)C3CCC3)c2)cc1=O`, the INHIBITION is given as -218%. The value for `Cc1ccccc1C1(C(=O)NCCN2CCCCC2C)CCOCC1` (stereo unspecified) was 28.2%. For `COc1ccc2[nH]cc(-c3ccnc(NC4CCCC4)n3)c2c1`, the INHIBITION is 58.8%. With `CCn1ncc2c1CCCC2NCc1cccc2c1OCCCO2` (stereo unspecified) the figure was -15.3%. For `Cc1cc(S(=O)(=O)N2CC[C@@H](O)C2)c(Cl)cc1F`, the INHIBITION is recorded as -123%. In the case of `CCn1cc(NC(=O)CN2CCC(Oc3ccc(F)cc3)CC2)c(C)n1`, the INHIBITION was -33.8%. On to `N#CC1(C(=O)N2C[C@H](Nc3ncccn3)[C@@H](C3CC3)C2)CCOCC1`, for which the INHIBITION is on record as -92.4%.

Consider `O=C(O)c1cc(-c2ccoc2)cc(S(=O)(=O)NC2CC2)c1`, for which the INHIBITION is given as -132%.

Consider `O=C(NC1CCCC1)O[C@H]1COCCN(c2nc3ccccc3s2)C1`, for which the INHIBITION is recorded as -31.6%. For `CCN(CC1CN(Cc2ccn(C(C)C)n2)CCO1)c1cccnn1` (stereo unspecified), the INHIBITION was -94%. For `CN(CC(F)(F)F)C(=O)CNC(=O)N1CCCC(N(C)C)C1` (stereo unspecified), the INHIBITION is recorded as -126%. On to `CCN(CC)c1nc2ccsc2c(=O)n1CCC(=O)NC1CCCC1`, for which the INHIBITION worked out at -39.2%.

Take `CC(=O)c1cccc(OCCCC(=O)NCC2CCCN2C)c1` (stereo unspecified): the INHIBITION is 3.79%.

Consider `O=C(C1CCCC1)N1CCC(C2CCN(Cc3ccc(Cl)cc3)C2)CC1` (stereo unspecified), for which the INHIBITION amounted to 64.3%. Regarding `CN(Cc1ccc(F)cc1F)Cc1cc2c(cc1Br)OCCO2`, the INHIBITION is recorded as -30.1%.

With `Cc1n[nH]c(C)c1C1COCCN1C(=O)Cc1ccccc1F` (stereo unspecified), the INHIBITION is given as -105%. The value for `CCSc1ccccc1C(=O)NCCN1CCC(c2cccs2)CC1` was 30.9%. As for `CN1CC[C@@H]2[C@@H]1CCN2Cc1ccc2c(c1)OCO2`, the INHIBITION was 43%.

For the compound `O=C(C1CCOCC1)N1CCC(OCc2cccnc2)CC1`, the INHIBITION was -110%. With `CCOc1ccc(NC(C)=O)cc1S(=O)(=O)Nc1cc(C)on1` the figure was -90.8%. The value for `O=C(CCn1cccn1)NCC(c1cccs1)N1CCOCC1` (stereo unspecified) was -64.1%; that for `O=C1N(Cc2cccc(F)c2F)CCCC1(O)CNC1CCCC1` (stereo unspecified) was 60.2%. On to `Cc1nc(C2CCCN2C(=O)COc2ccccc2)ncc1C(N)=O` (stereo unspecified), for which the INHIBITION is -61%. The value for `CC1N(C)C(=O)COC12CCN(Cc1ccsc1)CC2` (stereo unspecified) was -52.9%; that for `Cc1ccc([C@]2(O)CC[C@H]3CN(Cc4cccc(Cl)c4Cl)C[C@H]32)nc1` was -9.78%. `COc1cccc(CNCCc2cc(F)cc3c2OCOC3)c1`: the INHIBITION is on record as 19.8%. For `CCN(Cc1nc(COC)no1)Cc1cc2ccc(F)cc2[nH]c1=O`, the INHIBITION turned out to be 62.2%. With `Cn1ccnc1CN1CCCN(C(=O)COC2CCCCC2)CC1` the figure was -46.8%; with `CN(C)C(=O)CC1CC2(CCN(Cc3ccsc3)CC2)c2ccccc21` (stereo unspecified), 14.2%; with `COCCn1cc2c(n1)C(CNCc1ccc(F)cc1)OCC2` (stereo unspecified), -11.4%.

Take `CC1CCN(CCNC(=O)c2ccn(-c3ccccc3)n2)CC1`: the INHIBITION came to 24%. With `O=C(NCC1CCS(=O)(=O)C1)c1ccco1` (stereo unspecified) the figure was -48%. The value for `CN1CC(=O)N(c2cccc(F)c2)CC12CCN(Cc1nccs1)C2` (stereo unspecified) was -71.1%; that for `CC(CCc1ccccc1)NC(=O)CNCCCN(C)C` (stereo unspecified) was -20.5%; that for `COc1c(C(=O)NCC(C)C)nnn1Cc1ccccc1` was -128%. For `CN(C)c1cc(C(=O)N2CCCC2)ccn1`, the INHIBITION is reported as 55.6%. The value for `Cn1cc(CN2CCCC(c3nccnc3-c3cccc(F)c3)C2)cn1` (stereo unspecified) was -45.2%.

On to `CCS(=O)(=O)NCc1nc(C)cc(N2CCCCC2)n1`, for which the INHIBITION is listed as -38.7%.

Regarding `CC(C)NCc1cccnc1N1CCN(c2ccccn2)CC1`, the INHIBITION is given as 3.69%. With `Cc1cccc(OCc2nnc(SCC3CCCN(C)C3)o2)c1` (stereo unspecified) the figure was 28.5%. With `c1ccc(Cc2noc(CN3CCCCC3Cn3cncn3)n2)cc1` (stereo unspecified), the INHIBITION was -14.9%. With `CCc1ccc(CN(C/C=C/c2ccccc2)CCOC)nc1` the figure was 54.8%; with `Cc1noc([C@@H]2C[C@H]3CN(Cc4scnc4C)C[C@H]3O2)n1`, -40.7%; with `CS(=O)(=O)Nc1ccn(Cc2ccc(Cl)cc2)n1`, -58.2%. With `Nc1ncc(-c2ccc(Cl)cc2)c(C2CCCNC2)n1` (stereo unspecified), the INHIBITION is recorded as 48.9%. With `Cc1ccc(C(CNCc2cnn(C(C)C)c2)N2CCOCC2)s1` (stereo unspecified) the figure was 35.9%; with `Cc1cc(C(=O)NCCc2nc3c(s2)CCCC3)n(C)n1`, -90%; with `Cc1ccc(OCC(O)CN2CCc3c(ncn3C3CC3)C2)cc1` (stereo unspecified), -28.3%. As for `COc1ccccc1CN1CC[C@H]2[C@@H](C1)[C@H](c1ccsc1)CN2C(C)=O`, the INHIBITION came out at 29.5%.

For `CCc1nc2c(c(NC3CCC3)n1)CCN(C(=O)CO)CC2`, the INHIBITION is given as -35.7%.

For the compound `Fc1cccc(-n2ccc(CN3CCCC3Cn3cccn3)n2)c1` (stereo unspecified), the INHIBITION was 4.96%.

As for `Cn1c(=O)c2c(n3ncnc13)NC(=O)CC2c1ccc(F)cc1` (stereo unspecified), the INHIBITION is on record as -53.6%. With `O=C(NC1CCCC1)c1ccnc(C2CCNCC2)c1` the figure was -131%; with `CN1CC2(CCN(CC3CC3)CC2)COc2ccccc2S1(=O)=O`, 52.5%; with `Cc1ccc2nc(C)cc(NCCNS(=O)(=O)c3cn(C)nc3C)c2c1`, 47.8%.

Take `CN(CCO)c1nc(-c2ccccn2)nc2c1CCNC2`: the INHIBITION is given as -79.2%. The value for `Cc1nc2cc(C3CCN(Cc4ccccc4F)C3)nn2c(O)c1C` (stereo unspecified) was 50.3%; that for `Cc1[nH]c2ccc(C#N)cc2c1CCNc1ncnc2c1CCNCC2` was -19.3%. For `CN(CCc1ccccc1)c1cnn(C)c(=O)c1Br`, the INHIBITION is recorded as -12.3%. With `Fc1ccc(CN2CCCC2Cn2cccn2)c2ncccc12` (stereo unspecified) the figure was 59.1%. With `Cc1cc(C)n(C2CN(CC(O)c3ccc(S(C)(=O)=O)cc3)C2)n1` (stereo unspecified) the figure was -123%; with `CN(Cc1ccco1)C1CCC12CCN(C(=O)N1CCCC1)CC2` (stereo unspecified), -76%; with `Cn1ccnc1C(NCc1csc(Br)c1)c1ccccc1` (stereo unspecified), 28.4%. The value for `N#Cc1ccc(CN2CCCC3(Cc4ccccc4CNC3=O)C2)cc1` (stereo unspecified) was 10.7%. As for `CCOCC1CN(Cc2cccnc2OC)Cc2cnn(C)c21` (stereo unspecified), the INHIBITION is on record as -60.6%. With `Cc1nccc(N[C@H]2CN(C(=O)CCN3CCCC3=O)C[C@@H]2C(C)C)n1`, the INHIBITION is reported as -132%. Regarding `c1cc(CN(CCCn2ccnc2)Cc2ccoc2)ccn1`, the INHIBITION was -27%. With `COC1[C@@H]2CC[C@H]1CN(c1nc(C)nc3sccc13)C2` (stereo partly specified) the figure was -88.3%; with `CN(C)CC(=O)N1C[C@@H]2CC[C@H](Oc3ccccc3Cl)[C@@H]2C1`, 63.7%.
